Luciferase inh: inhibitors of firefly luciferase. AID 411. Potency, µM (highest dose often 57.1 µM), for inactives: at the top dose activity change, negative = inhibition, hits mostly inhibitors. P08659. 72,000 compounds, 2.2% hits. purified firefly luciferase, luminescence, 8 min; active = well fitted inhibition curve with a large enough effect; inconclusive = small, poorly fitted or top-dose-only effect; note: % is set by controls: 0 for no effect and ±100 for the full control effect; nearly all actives have a fitted effect of over 40% in size
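Titration-based qHTS; buffer 50 mM imidazole pH 7.2, 50 mM KCl, 7 mM MgCl2, 10 uM ATP, 0.01% Tween 20, 0.05% BSA; luciferase/luciferin detector mix added after compound; 8 min, ambient; luminescence.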
Bst PK mod: modulators of Bacillus stearothermophilus pyruvate kinase; Potency, µM; purified pyruvate kinase, luminescence ATP production; ribose 5-phosphate activator present at AC10; 51,000 compounds, 1.2% hits; AID 361; in the data active = potency below about 11 µM; inconclusive = mostly about 12 µM to 25 µM;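 the screen sought inhibitors and activators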;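 note: scaled between full activation by ribose 5 phosphate and full inhibition by luteolin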
GBA mod: alters purified human glucocerebrosidase activity | P04062 | purified enzyme, resorufin glucoside fluorescence (screen aimed at inhibitors), 20 min | Potency, µM | 48,000 compounds, 1.1% hits; in the data active = potency below about 15 µM; inconclusive = mostly about 16 µM to 33 µM;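 note: the screen sought inhibitors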
Target sequence (P04062 whole entry, looked up): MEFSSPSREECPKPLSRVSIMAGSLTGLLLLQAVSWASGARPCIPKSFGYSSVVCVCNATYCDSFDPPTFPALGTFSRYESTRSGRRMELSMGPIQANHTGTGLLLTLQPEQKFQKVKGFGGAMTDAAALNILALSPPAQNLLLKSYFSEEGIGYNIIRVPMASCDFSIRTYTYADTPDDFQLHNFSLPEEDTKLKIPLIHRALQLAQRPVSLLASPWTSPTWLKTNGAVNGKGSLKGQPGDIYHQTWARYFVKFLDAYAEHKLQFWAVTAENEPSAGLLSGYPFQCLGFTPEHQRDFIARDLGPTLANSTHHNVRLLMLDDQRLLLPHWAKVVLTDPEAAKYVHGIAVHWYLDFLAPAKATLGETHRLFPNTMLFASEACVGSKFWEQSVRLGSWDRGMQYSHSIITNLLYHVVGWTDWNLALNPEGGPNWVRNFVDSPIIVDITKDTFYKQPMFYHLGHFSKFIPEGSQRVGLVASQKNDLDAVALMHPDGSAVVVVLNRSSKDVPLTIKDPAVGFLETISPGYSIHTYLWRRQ
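Normal human glucocerebrosidase (0.2 nM final) was assayed with resorufin β-D-glucopyranoside (30 uM final) in 50mM citric acid/KH2PO4, 10mM sodium taurocholate, 0.01% tween-20, pH 5.9. Compounds were titrated; fluorescence (Ex 548, Em 600) read after 20 min at RT.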
* marks the source's active call; other numbers are inactive results; i = inactive; ? = inconclusive; . = no result given; [ ] = remark or other dose. The list is not random: actives were taken first. Their share in the collection is about 3.2%. Potency is the fitted concentration of half-maximal effect.

SMILES | Luciferase inh | Bst PK mod | GBA mod
N#C/C(=C\Nc1ccccn1)C(=O)C1CC1 | -0.7%[11.4 µM] | . | .
O=C(COc1ccc(Cl)cc1Cl)Nc1ccc(Cl)cn1 | 1.26µM* | . | .
CCCCCCn1cc(C(=O)O)c(=O)c2ccccc21 | 1.3%[25.5 µM] | >11.4 | .
COc1ccc(-n2nc3cc(C)c(N)c(Br)c3n2)cc1 | 3.98µM* | 3.42* | ?
COc1cccc2sc(NC(=O)c3ccc(S(=O)(=O)N4CCOCC4)cc3)nc12 | 2.3% | >57 | >76.9
CCc1ccccc1Nc1nc(N)nc(COC(=O)c2cccn2C)n1 | 0.2% | >57 | >76.9
COCCNc1ncnc2ccc(-c3ccoc3)cc12 | -0.3%[2.29 µM] | . | .
O=C1C2=CC[C@H]3C(=O)N(Cc4ccc5c(c4)OCO5)C(=O)[C@@H]3[C@@H]2[C@H](O)[C@@H]2O[C@H]12 | 0.3%[11.4 µM] | . | .
Cc1ccc(S(=O)(=O)c2c(C)nn(C(C)(C)C)c2OC(=O)c2ccc(Br)o2)cc1 | -1.1% | >57 | 12.5*
NC(N)=N/N=C\c1ccc(O)c(C(=O)O)c1 | 4.6%[11.4 µM] | . | .
COc1ccc(O)c(-c2cc(-c3cccc(Br)c3)n[nH]2)c1 | -26.0% | . | .
NS(=O)(=O)c1ccc(N=Nc2nc3[nH]cnc(=S)c3[nH]2)cc1 | -0.5%[11.4 µM] | . | .
Cc1nn2cc(-c3ccc(-c4ccccc4)cc3)nc2s1 | 1µM* | . | >76.9
Cc1cccc(NC(=O)c2sc(NC(=O)c3ccco3)c(C#N)c2C)c1C | -0.5% | >57 | >76.9
CCOc1ccc(C(=O)Nc2ccc(Cl)cn2)cc1Cl | 25.1µM* | . | >76.9
C[C@]12CC[C@H]3c4ccc(O)cc4CC[C@@H]3[C@H]1CC[C@@H]2OC(=O)CCc1ccccc1 | 2.0%[11.4 µM] | . | .
O=C(C1CCCCC1)N1CC(=O)N2CCc3ccccc3[C@@H]2C1 | 1.5%[25.5 µM] | . | .
O=C(O)CCc1nn2cc(-c3ccccc3)nc2[nH]c1=O | -1.2%[25.5 µM] | >25.6 | .
Cc1[nH]n(-c2ccc(S(=O)(=O)O)cc2)c(=O)c1N=Nc1ccccc1 | 3.0%[11.4 µM] | . | .
O=S(=O)(O)c1cc(O)c2c(O)c(N=Nc3cccc4ccccc34)c(S(=O)(=O)O)cc2c1 | -25.0%[11.4 µM] | . | .
O=C(O)CNCCc1ccccc1 | 1.3%[11.4 µM] | . | .
Cc1ccc(S(=O)(=O)OC2CCN(C)CC2)cc1 | 2.6%[11.4 µM] | . | .
CC(=O)Nc1ccc(S(=O)(=O)N2CCN(c3nc(NC4CCCC4)c4ccccc4n3)CC2)cc1 | 1.2% | . | .
Cn1c(N2CCOCC2)nc(-c2ccccc2)c1-c1ccccc1 | -34.2% | >57 | 8.58*
CC(=O)NCCNc1ncnc2ccc(-c3ccccc3C(F)(F)F)cc12 | -0.6%[2.29 µM] | . | .
SMILES | Luciferase inh | Bst PK mod | GBA mod
CN(CCNC(=O)c1cn(C)c2ccc(S(=O)(=O)N(C)C)cc2c1=O)CCc1ccccc1 | -4.1% | . | .
O=C(c1csnn1)N1CCC2(CC1)CCN(c1cccc(-c3ccccc3)c1)CC2 | 0.2%[11.4 µM] | . | .
CCN(CC)c1ccc2cc(C(=O)Nc3ccccn3)c(=O)oc2c1 | 1µM* | i | .
COc1ccc(C2=C(N)c3ccccc3C2=O)cc1 | 12.6µM* | . | .
CN1/C(=C\C(=O)c2cccs2)Sc2ccccc21 | 6.31µM* | 6.56* | >76.9
O=c1c2ccccc2cnn1-c1nc2ccccc2s1 | 0.159µM* | 0.163* | >76.9
c1ccc(CN2CCC(N3CCN(Cc4ccc5c(c4)OCO5)CC3)CC2)cc1 | 2.3% | . | .
Cc1ccc(C(=O)Nc2cccc(C(=O)O)c2)cc1S(=O)(=O)N1CCCCC1 | 12.6µM* | . | .
CCn1cc(C(=O)O)c(=O)c2cc(F)c(N3CCN[C@@H](C)C3)c(F)c21 | 10.3%[25.5 µM] | . | .
CO/N=C1/[C@H]2O[C@@H]2[C@@H](O)[C@H]2[C@H]1CCn1c(=O)n(-c3ccccc3)c(=O)n12 | 0.1%[11.4 µM] | . | .
CN(C)c1ccc(Nc2nc(-c3cccnc3)cs2)cc1 | 0.631µM* | . | .
Cc1ccc(Nc2nc(N)nc(CN3CCN(c4ccccc4F)CC3)n2)cc1 | 1.7% | >57 | 1.4*
CCn1c(SCC(=O)O)nnc1-c1cc2c(C)nn(-c3ccccc3)c2s1 | 25.1µM* | i | >76.9
O=C(c1cnccn1)N1CCC[C@@]2(CCN(Cc3nccs3)C2)C1 | 0.3%[11.4 µM] | . | .
COc1ccc2oc(C(=O)CCC(=O)O)c(N)c2c1 | -0.5% | . | .
O=c1ccn([C@@H]2O[C@@H](COP(=O)(O)OP(=O)(O)O)[C@H](O)[C@@H]2O)c(=O)[nH]1 | 1.3% | . | .
CCCCn1c(=N)n(CC(O)COc2ccc(C)cc2)c2ccccc21 (stereo not drawn) | -2.7% | >57 | 10.6*
COc1ccc(-c2nc3cnc(N4CCOCC4)nc3n(-c3ccc(OC)cc3)c2=O)cc1 | -0.1%[11.4 µM] | . | .
COc1ccccc1NC(=O)Cn1nnc(C(=O)Nc2ccccc2)c1N | -3.3% | >57 | >76.9
CC(=O)Nc1ccc(S(=O)(=O)Nc2cccc(-c3nc4cc(C)ccc4o3)c2)cc1 | -9.9% | >57 | 7.86*
Cc1ccc(-c2nnc(N(C)C(=O)c3cccnc3)s2)cn1 | -1.6% | >57 | >76.9
CN(C)S(=O)(=O)c1nc(Cl)c2[nH]cnc2n1 | 3.1%[11.4 µM] | . | .
Brc1ccc2nc(CSc3ncn[nH]3)cn2c1 | 25.1µM* | >57 | >76.9
CC(CCN)(CCN)[N+](=O)[O-] | 0.5%[11.4 µM] | . | .
CN1CCC[C@H](C(=O)OCC(=O)[C@]2(O)CC[C@@H]3[C@H]4CCC5=CC(=O)CC[C@@]5(C)[C@H]4[C@@H](O)C[C@]32C)C1 | 0.7%[11.4 µM] | . | .
SMILES | Luciferase inh | Bst PK mod | GBA mod
Cc1ccn2cc(C(=O)Nc3ccccc3N3CCOCC3)nc2c1 | ? | . | >76.9
Cc1ccc(-c2cccc(NC(=O)C3C(C(=O)O)[C@@H]4C=C[C@H]3C4)c2)o1 (stereo partly drawn) | -6.1% | 5.7* | >76.9
CCN(CC)CCCNC(CC(=O)O)C(=O)O (stereo not drawn) | 2.9% | >57 | >76.9
COc1ccc(-c2ccc(-c3nnc(-c4cc(OC)ccc4OC)o3)cc2)cc1 | 0.1% | >57 | >76.9
O=C(O)C(=Cc1ccc(-c2ccccc2)cc1)C(=O)O | 1.2%[11.4 µM] | . | .
COc1ccccc1OCCn1c(CO)nc2ccccc21 | -4.0% | >57 | >76.9
Cc1ccn2cc(C(=O)Nc3ccc4c(c3)OCCO4)nc2c1 | 6.31µM* | 7* | >76.9
Cc1ccc(S(=O)(=O)N[C@H]2COC(=O)[C@H](C)COC(=O)[C@H](C)NC(=O)C/C=C\[C@H]2C)cc1 | 0.4%[11.4 µM] | . | .
COCC(=O)N1CCC2(CC1)CN(C(c1ccccc1)c1ccccc1)C2 | -0.3%[11.4 µM] | . | .
Cc1cc(NCCOCCO)n2ncc(-c3ccc(Cl)cc3)c2n1 | 6.31µM* | 6.73* | >76.9
CN(Cc1ccco1)c1ccnc(-c2ccccc2C(F)(F)F)n1 | -1.3%[2.29 µM] | . | .
Cc1occc1C(=O)Nc1cc(C(C)(C)C)on1 | 15.8µM* | . | >76.9
OCc1ccccc1OCCOc1ccc(Cl)c2cccnc12 | -9.5% | 3.47* | >76.9
CCOc1ccc(NC(=O)c2nnn(CC(=O)Nc3ccccc3OC)c2N)cc1 | 5.01µM* | . | >76.9
COc1cccc2c1[C@H](CO)N1[C@H](C#N)[C@@H]3C[C@H](C(=O)O)[C@@H]([C@@H]1C2)N3C | -0.1%[11.4 µM] | . | .
CCOC(=O)CNC(=O)c1cnn2cccnc12 | -0.6% | >57 | >76.9
N#CC1=C(N)C(C#N)(C#N)C2(CCC3(CC2)OCCO3)C2CC3(CC=C12)OCCO3 (stereo not drawn) | 0.7% | >57 | >76.9
Cn1c(-c2ccc(CN3CCCCC3)o2)nc2ccccc21 | 12.6µM* | >11.4 | >76.9
COc1ncc2nc(-c3cc(F)cc(F)c3)c(=O)n(C[C@H]3CCCO3)c2n1 | 1.1%[11.4 µM] | . | .
O=C(O)c1ccccc1NCn1c(=S)sc2ccccc21 | 5.1%[11.4 µM] | . | .
CN(C)S(=O)(=O)c1cccc(C(=O)Nc2cc(Cl)ccc2O)c1 | 12.6µM* | i | .
O=c1cc(-c2ccccc2)[nH]n1-c1nc2ccccc2[nH]1 | -20.5% | . | >76.9

Screening results: PubChem BioAssay, National Center for Advancing Translational Sciences (NCATS)
